{"source": "PubChem BioAssay AID504637", "about": "(National Center for Advancing Translational Sciences (NCATS), 2011)", "note": "The campaign covered roughly 1,100 compounds. About 430 (39%) were called active. Roughly 44% stayed inconclusive and do not appear here. So high a share suggests a set chosen from earlier hits. The full list was thinned out, with actives kept by preference. Unmarked numbers belong to inactive results. Calls follow the shape of the dose curve; as a rule, active = well fitted inhibition curve with a large enough effect; inconclusive = small, poorly fitted or top-dose-only effect, or effect the other way; inactive = flat fitted curve, though single readings scatter. Potency is read from the fitted curve at half-maximal effect."}
{"molecular_target": "ATP-dependent 6-phosphofructokinase (Trypanosoma brucei brucei) (UniProt O15648)", "sequence (O15648 whole entry, looked up)": "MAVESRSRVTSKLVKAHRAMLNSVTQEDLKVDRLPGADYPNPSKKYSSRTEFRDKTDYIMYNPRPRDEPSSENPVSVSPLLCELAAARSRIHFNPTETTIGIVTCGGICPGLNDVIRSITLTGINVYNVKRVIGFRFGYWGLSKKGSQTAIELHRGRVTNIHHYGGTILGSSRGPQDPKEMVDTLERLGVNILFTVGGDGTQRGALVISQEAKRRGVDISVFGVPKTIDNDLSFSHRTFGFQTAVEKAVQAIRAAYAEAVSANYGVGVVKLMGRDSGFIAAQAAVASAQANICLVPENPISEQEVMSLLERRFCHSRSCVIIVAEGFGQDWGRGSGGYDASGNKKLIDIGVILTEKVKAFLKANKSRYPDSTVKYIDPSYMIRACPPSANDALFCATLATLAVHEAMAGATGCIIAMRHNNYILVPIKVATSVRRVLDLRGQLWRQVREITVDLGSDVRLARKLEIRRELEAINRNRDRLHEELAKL", "assay": "Inhibitors of T. brucei phosphofructokinase: Hit Validation; also: nearly all actives have a fitted effect of over 60% in size", "conditions": "purified T. brucei PFK, ADP-Glo luminescence, 45 min; series mostly up to 57.5 µM; activity change, negative = inhibition: at the top concentration", "text": "NCGC Assay Overview: Various species of the protozoan family Trypanosomatidae are responsible for a range of serious human diseases in tropical and subtropical areas of the world. […] Many of the disorders caused by trypanosomatids are fatal if left untreated, but most currently used drugs are inefficient and toxic. […] Oxidative metabolism involving the mitochondrial tricarboxylic acid cycle and oxidative phosphorylation are repressed in these parasites, and recent RNA interference (RNAi) experiments have shown that even partial depletion of certain individual glycolytic enzymes can lead to the death of cultured parasites. One such glycolytic enzyme, phosphofructokinase (PFK), catalyzes the formation of fructose-1,6-bisphosphate (F1,6BP) and ADP from fructose-6-phosphate (F6P) and ATP, and in many metabolic circumstances makes an important contribution to the control of flux through the glycolytic pathway. As a specific glycolytic target, PFK is particularly attractive as it catalyzes the first irreversible step in glycolysis, and structural and kinetic studies have shown very substantial and essential differences from corresponding host enzymes, allowing for the discovery of parasite-selective inhibitors. The goal of this screen is to find small-molecule inhibitors of T. brucei PFK using a biochemical assay that measures PFK activity as a function of ADP production. A luminescence-based assay for T. brucei PFK activity has been developed which uses luciferase to detect production of ADP. Traditional luciferase-based nucleotide detection reagents rely on ATP production as a direct substrate for the luciferase reaction; however, PFK catalyzes the transfer of a phosphate from ATP to F6P, resulting in the net depletion of ATP. To directly measure the ADP product of the PFK reaction, we used the ADP-Glo detection kit (Promega), which utilizes two separate reactions to 1) deplete all remaining uncatalyzed ATP and 2) convert all remaining ADP to ATP, which is then detected through a traditional luciferase-coupled reaction. Compounds were screened as a concentration-titration series that ranged from 57uM to 0.7nM. 1. Verlinde, C.L., et al., Glycolysis as a target for the design of new anti-trypanosome drugs. Drug Resist Updat, 2001. 4(1): p. 50-65. 2. Albert, M.A., et al., Experimental and in silico analyses of glycolytic flux control in bloodstream form Trypanosoma brucei. J Biol Chem, 2005. 280(31): p. 28306-15. 3. […] J Mol Biol, 2009. 385(5): p. 1519-33. NIH Molecular Libraries Probe Production Network [MLPCN] NIH Chemical Genomics Center [NCGC] Grant: 1 R03 MH092153-01 PI Name: Malcolm Walkinshaw, University of Edinburgh\nNCGC Assay Protocol Summary: Substrate buffer was dispensed into white, solid 1536-well plates at 3uL/well in 0.1M triethanolamine (TEA) buffer, pH 8.0, containing final concentrations of 5 mM MgCl2, 0.01% Tween20, 0.5 mM fructose-6-phosphate (F6P) and 0.1mM ATP. Then, 23 nL of compounds or DMSO were delivered to each well using a pin tool. One uL T. brucei PFK (0.1M TEA, 0.01% Tween20, 0.1% bovine serum albumin (BSA) and 1.25nM PFK, final concentrations) was then dispensed, and plates were incubated at room temperature for 45 min. The luminescent detection reagent, ADP-Glo (Promega), was then added in two steps: the first reagent, ADP-Glo (which converts remaining uncatalyzed ATP), was added at 2.5uL/well and incubated for ten minutes at room temperature, and the second component, Kinase Detection reagent (which converts ADP to ATP as a substrate for luciferase-based luminescence), was added immediately after at 5uL/well, followed by one final ten minute room temperature incubation. The plates were measured on a ViewLux plate reader for luminescent signal using a clear filter with a one second exposure. The %Activity was determined from the corrected luminescence values. […]", "units": {"activity change, negative = inhibition": "%"}}
{"smiles": "O=C(NCc1ccc(Cl)c(Cl)c1)c1cccnc1", "Potency": "26.9 µM (active)"}
{"smiles": "Cc1cccc(-n2c(N)c(C(=O)N3CCN(C)CC3)sc2=S)c1", "Potency": "13.5 µM (active)"}
{"smiles": "C=C1c2c(Cl)ccc(O)c2C(O)=C2C(=O)[C@]3(O)C(O)=C(C(N)=O)C(=O)[C@@H](N(C)C)[C@@H]3[C@@H](O)C12", "note": "(some centres not stated)", "activity change, negative = inhibition": -15.8}
{"smiles": "COC(=O)CC(=O)N1CCN(c2ccc(Cl)c(Cl)c2)CC1", "Potency": "26.9 µM (active)"}
{"smiles": "O=C(CSc1nc(O)c(Cc2ccccc2)c(=O)[nH]1)Nc1nc2c(s1)CCCC2", "Potency": "16.9 µM (active)"}
{"smiles": "OCCN1CCN(C(=S)c2ccc(-c3ccccc3)cc2)CC1", "Potency": "26.9 µM (active)"}
{"smiles": "O=c1ccnc(Nc2ccc(Cl)cc2)[nH]1", "Potency": "30.1 µM (active)"}
{"smiles": "Cc1nc(N)nc(SCc2ccc([N+](=O)[O-])cc2)c1N", "Potency": "19 µM (active)"}
{"smiles": "Cc1ccc(CC(=O)Nc2ccc(S(=O)(=O)N3CCOCC3)cc2)cc1C", "activity change, negative = inhibition": -29.8}
{"smiles": "O=C1CSC(=S)N1c1ccc(Cl)c(Cl)c1", "activity change, negative = inhibition": -15.2}
{"smiles": "Cn1sc(=O)c2cc(S(=O)(=O)NC3CC3)ccc21", "Potency": "21.3 µM (active)"}
{"smiles": "Cc1c(C)c2ccc(OCC(=O)N3CCN(c4cccc(Cl)c4)CC3)cc2oc1=O", "Potency": "8.49 µM (active)"}
{"smiles": "O=C1CSC(=S)N1/N=C/c1ccc(O)c([N+](=O)[O-])c1", "activity change, negative = inhibition": -1.08}
{"smiles": "Cc1ccc(NC(=O)c2cc(-c3ccc(C)o3)nc3ccccc23)nc1", "Potency": "12 µM (active)"}
{"smiles": "Cc1ccc(-c2nn(-c3ccccc3)cc2/C=C2\\SC(=S)N(CCCCCC(=O)O)C2=O)o1", "Potency": "30.1 µM (active)"}
{"smiles": "O=c1[nH]c2ccccc2n2c(-c3ccccc3)nnc12", "Potency": "13.5 µM (active)"}
{"smiles": "CC(C)(C)c1nnc(NC(=O)C2c3ccccc3Oc3ccccc32)s1", "Potency": "26.9 µM (active)"}
{"smiles": "Cc1nn(Cc2ccc(Cl)c(Cl)c2)c(C)c1NC(=O)c1cc(C2CC2)on1", "Potency": "12 µM (active)"}
{"smiles": "COc1ccc(N/C=C(\\C2OC(=O)c3ccccc32)[N+](=O)[O-])cc1", "note": "(configuration not stated)", "activity change, negative = inhibition": -3.4}
{"smiles": "N#Cc1cccc(CSc2ncnc(N)n2)c1", "Potency": "26.9 µM (active)"}
{"smiles": "O=C(Cc1ccc(Cl)c(Cl)c1)Nc1ccc(SC(F)F)cc1", "Potency": "23.9 µM (active)"}
{"smiles": "C=C(C)C(=O)Nc1cccc(C2=NOC3(C2)C[C@H](C(N)=O)N(C(=O)C(c2ccccc2)c2ccccc2)C3)c1", "note": "(some centres not stated)", "Potency": "1.9 µM (active)"}
{"smiles": "Cn1nnnc1NCc1ccc(Cl)c(Cl)c1", "Potency": "23.9 µM (active)"}
{"smiles": "FC(F)(F)C1CCCN(c2nsc3ccccc23)C1", "note": "(configuration not stated)", "Potency": "4.26 µM (active)"}
{"smiles": "O=C(Cc1ccc([N+](=O)[O-])cc1)N/N=C/c1ccco1", "Potency": "23.9 µM (active)"}
{"smiles": "O=C(COC(=O)CCC(=O)c1cccs1)NCc1ccco1", "activity change, negative = inhibition": -18.7}
{"smiles": "CCn1nc(C(=O)NNS(=O)(=O)c2cc(/C=C/C(=O)O)cc(OC)c2OC)c2ccccc2c1=O", "activity change, negative = inhibition": -8.81}
{"smiles": "O=c1[nH]c(=S)[nH]c2[nH]c(=S)[nH]c12", "Potency": "1.9 µM (active)"}
{"smiles": "C=CC1=C(C(=O)O)N2C(=O)[C@@H](NC(=O)/C(=N\\OCC(=O)O)c3csc(N)n3)[C@H]2SC1", "Potency": "4.26 µM (active)"}
{"smiles": "O=[N+]([O-])/C=C/c1ccc2c(ccn2Cc2ccccc2)c1", "Potency": "23.9 µM (active)"}
{"smiles": "O=[N+]([O-])c1c(NCCO)cc(Sc2nc3ccccc3s2)c2nonc12", "Potency": "1.51 µM (active)"}
{"smiles": "Cc1ccccc1CN1C[C@@H]2C[C@@H](c3cn(C)nc3-c3ccccc3)N3CCC[C@@]23C1=O", "activity change, negative = inhibition": -23.6}
